Compounds with a hit are over-represented: about 3.6% of the library has one in this group of screens.
TWEAK Fn14 block = inhibitors of TWEAK-Fn14 signaling, primary screen, luciferase reporter cells, uHTS. TWEAK-stimulated Fn14 reporter cells, luciferase luminescence, 8 h. inhibition, % at 10 µM. 360,000 compounds, 2% hits. AID 1159606, 2016; in the data active = inhibition above about 50%
HSF1 inh = HSF1 inhibitors in luciferase reporter cells, primary screen, cell-based, NIH3T3, luminescence; NIH3T3-HGL HSE-luciferase, MG132-induced, luminescence 8 h; stronger effect = lower value; activity change, negative = inhibition, % at 7.5 µM (by protocol); 300,000 compounds, 0.77% hits; AID 2098, 2009;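 active = more than half of replicate wells show activity change below -50%, luminescence cut by over half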;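 note: luciferase reports HSF-1 transcriptional activity via heat shock element; 0% = median of DMSO wells and -100% = zero luminescence signal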
HSF1 activator = HSF-1 activators, primary screen, NIH3T3-HGL cells, MG132 stress, luminescence, single point. NIH3T3-HGL HSF-1 luciferase reporter, 8 h; 100% = twice DMSO control signal. activation, % at 9 µM. 300,000 compounds, 1.7% hits. AID 504408, 2011;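 active = mean replicate activation of at least 50% with a set share of replicates each reaching 50%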;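 note: 0% = median of the neutral control wells and 100% = twice that signal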
LGR2 antag = inhibitors of bursicon-induced LGR2 CRE-luciferase signal, primary screen, cell-based, HEK293, CRE-luciferase reporter, bursicon stimulation; Drosophila bursicon receptor LGR2 (rickets); bursicon-stimulated, 4 h; inhibition, % at 9.99 µM; 380,000 compounds, 0.35% hits; AID 720647, 2013;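 active = drop in luminescence signal, shown as inhibition above about 50% in the replicate tests, limit read from the data, passing the limit was not always enough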;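 note: agonist challenge used bursicon conditioned medium at about half maximal strength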
LMP1 NFkB inh = EBV LMP1-driven NF-kappaB luciferase reporter inhibitors, primary screen, cell-based, luminescence, single point; LMP1-induced NF-kappaB luciferase reporter cells; inhibition, % at 12.5 µM; 350,000 compounds, 0.69% hits; in the data active = inhibition above about 41%;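 note: 0% = neutral control wells and 100% = reference inhibitor control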
TROY signal inh = inhibitors of TROY-driven NF-kB signaling, primary screen, Q293 LMP1-TROYcd cells, NF-kB luciferase, uHTS; Q293 LMP1-TROYcd NF-kB luciferase reporter, 4 h; 360,000 compounds, 0.98% hits; AID 1347056, 2019; inhibition, % at 10 µM;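 active = compounds whose plate-normalised and pattern-corrected inhibition of the luciferase reporter signal at the single screening dose is 50% or more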
Active calls of the source: *; nt = no result shown.

SMILES	TWEAK Fn14 block	HSF1 inh	HSF1 activator	LGR2 antag	LMP1 NFkB inh	TROY signal inh
O=C(C1CCC1)N1CC2(C1)[C@@H](c1ccccc1)[C@H](CO)N2C(=O)CC1CC1	nt	nt	nt	-4	nt	nt
COC(=O)C[C@@H]1C[C@@H]2c3cc(NC(=O)Nc4ccc(C(F)(F)F)cc4)ccc3O[C@@H]2[C@H](CO)O1	nt	nt	nt	-8	nt	nt
Cc1ccc2nc(-c3ccc(NC(=O)C4CCCO4)cc3)[nH]c2c1 (stereo unspecified)	70*	-22	-25	60*	34	44
S=C(NN=Cc1ccccn1)N(Cc1ccccn1)Cc1ccccn1	-16	nt	nt	-39	8	-8
CCn1c(=O)cc(SCC(=O)N2CCN(c3ccccn3)CC2)c2ccccc21	-15	7	30	12	3	1
CCOCCCNC(=O)Cn1cc2c(n1)CCCC2	-16	-6	-7	-16	0	2
OCc1ccc(N=Nc2ccccc2)cc1	-5	12	26	-96	28	-35
O=C(NCC[C@H]1CC[C@@H](NS(=O)(=O)c2ccc(Cl)cc2)[C@@H](CO)O1)Nc1ccc(F)cc1	nt	nt	nt	9	nt	nt
CCN(CC)c1ccc(Nc2nc(N3CCOCC3)c3ccccc3n2)cc1	54*	-5	4	nt	-8	35
Cc1csc(SCc2nnc(-c3ccc(Cl)cc3)o2)n1	-17	27	59*	-66	-24	-61
Cc1nn(-c2ccccc2)c(C)c1/C=N/Nc1nc2ccccc2[nH]1	44	337	423*	-40	-38	15
Cc1cc(C)n(C(=O)/C(C#N)=N/Nc2cc(Cl)cc(Cl)c2)n1	51*	8	2	nt	9	68*
CCCS/C(N)=N/N=C/c1cc(C)ccc1O	7	32	60*	nt	-44	-49
Oc1ccc(N=Nc2ccccc2C(F)(F)F)c2cccnc12	2	-66*	-72	46	72*	6
O=[N+]([O-])c1cc(S(=O)(=O)Nc2cccc(C(F)(F)F)c2)ccc1-n1nnc2ccccc21	14	-3	0	nt	0	58*
Cc1cc(C)c(C)c(C(=O)CSc2nnc(-c3ccc4[nH]c(C)c(C)c4c3)o2)c1C	25	-13	-17	nt	6	18
O=C(O)CSc1ccccc1C(=O)O	3	-92*	-94	nt	-1	12
Cc1[nH]n(-c2ccccc2)c(=O)c1C=NCCc1ccccc1	-9	44	90*	-35	7	-8
Cc1c(C#N)c(O)n(CCO)c(=O)c1N=Nc1ccc2c(c1)COC2=O	26	67	67*	18	18	-28
O=C(C[C@H]1CC[C@H](NC(=O)Nc2cc(F)ccc2F)[C@@H](CO)O1)NCc1ccncn1	nt	nt	nt	11	nt	nt
O=C(O)c1cc(-c2cc(C(=O)O)c3ccccc3n2)nc2ccccc12	nt	-3	4	nt	nt	nt
C/C(=N\NC(=O)c1ccc(-c2ccccc2)cc1)C1C(=O)c2ccccc2C1=O	46	5	-17	42	8	56*
Cc1cccc(-n2cc(CN3CCN(Cc4nccn4C)CC3)c(-c3cccc(F)c3)n2)c1	-7	28	65*	-8	-8	-45

Screening data (PubChem)
